KCNQ2 pot – KCNQ2 (rat) channel potentiation. O88943. actives 0.54% (n = 310,000). CHO-K1 KCNQ2, FluxOR thallium flux fluorescence; active compounds read high. B-score at 10 µM;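 active = fluorescence ratio B-score at least 3 SD of library B-scores, with initial fluorescence B-score within 3 of them, cut at about 5.3 in these data; same plate scores as AID 2156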;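 note: B-score of peak minus minimum over baseline fluorescence ratio after K+ and Tl+ stimulus; positive B-score means potentiation of KCNQ2 with more thallium influx and brighter signal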
KCNQ2 block – inhibitors of rat KCNQ2 potassium channel. O88943. AID 2156. CHO-K1 KCNQ2, FluxOR thallium flux, 20 min; active compounds read low. actives 1.1% (n = 310,000). B-score at 10 µM;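 active = fluorescence ratio B-score at most minus 3 library SDs, with starting brightness B-score within 2 library SDs, cut at about -5.5 in these data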
Kir21 confirm – confirmation of mouse Kir2.1 potassium channel inhibitors; shares compounds with KCNQ2 pot; Kir2.1-expressing cells, FluxOR thallium flux fluorescence; active compounds read low; Tl flux remaining, % of negative control (active compounds read low), % at 10 µM; actives 41% (n = 2,300);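 active = Primary-screen hit whose thallium flux fell at least 3 control SD below untreated wells in both duplicates, with normal baseline fluorescence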;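 note: 0% = blank wells without stimulus and 100% = stimulated no-compound controls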
HEK293 ctr – alters thallium flux in parental HEK293 cells, Kir2.1 counter-screen; shares compounds with KCNQ2 pot; FluxOR thallium flux fluorescence; 0% = unstimulated blank wells; FluxOR signal as % of negative control (100 = no effect), % at 10 µM; actives 19% (n = 2,300);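 active = dye signal at least 3 control SD above or below untreated wells in both duplicates, raw fluorescence within 3, either direction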;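 note: percent is based on the flux ratio of peak minus minimum fluorescence over baseline F0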
CHO-K1 Tl ctr – parental CHO-K1 activity in KCNQ2 potentiator counter-screen | AID 2282 | actives 43% (n = 1,200) | parental CHO-K1 cells, FluxOR thallium flux fluorescence; zero = vehicle mean+3SD, 100% = vehicle-minus-blank window | activity increase over 3SD of controls, % at 10 µM | shares compounds with KCNQ2 pot;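 active = signal rise of at least 3 SD above the untreated control mean, in both duplicate wells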;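 note: counter screen of KCNQ2 potentiator hits so any rise reflects channel-independent effects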
KCNQ1 pot spec – human KCNQ1 counter-target activity of KCNQ2 potentiators. shares compounds with KCNQ2 pot. CHO KCNQ1 stable, FluxOR thallium flux fluorescence; beyond 3SD, as % of vehicle-control signal. activation over 3SD threshold, % at 10 µM. actives 28% (n = 1,200). AID 2283;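 active = fluorescence ratio rise of at least 3 SD of vehicle wells above their mean, in both replicate wells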;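 note: 0% = vehicle mean plus 3 SD and 100% = vehicle minus unstimulated blank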
Target sequence (P51787 whole entry, looked up): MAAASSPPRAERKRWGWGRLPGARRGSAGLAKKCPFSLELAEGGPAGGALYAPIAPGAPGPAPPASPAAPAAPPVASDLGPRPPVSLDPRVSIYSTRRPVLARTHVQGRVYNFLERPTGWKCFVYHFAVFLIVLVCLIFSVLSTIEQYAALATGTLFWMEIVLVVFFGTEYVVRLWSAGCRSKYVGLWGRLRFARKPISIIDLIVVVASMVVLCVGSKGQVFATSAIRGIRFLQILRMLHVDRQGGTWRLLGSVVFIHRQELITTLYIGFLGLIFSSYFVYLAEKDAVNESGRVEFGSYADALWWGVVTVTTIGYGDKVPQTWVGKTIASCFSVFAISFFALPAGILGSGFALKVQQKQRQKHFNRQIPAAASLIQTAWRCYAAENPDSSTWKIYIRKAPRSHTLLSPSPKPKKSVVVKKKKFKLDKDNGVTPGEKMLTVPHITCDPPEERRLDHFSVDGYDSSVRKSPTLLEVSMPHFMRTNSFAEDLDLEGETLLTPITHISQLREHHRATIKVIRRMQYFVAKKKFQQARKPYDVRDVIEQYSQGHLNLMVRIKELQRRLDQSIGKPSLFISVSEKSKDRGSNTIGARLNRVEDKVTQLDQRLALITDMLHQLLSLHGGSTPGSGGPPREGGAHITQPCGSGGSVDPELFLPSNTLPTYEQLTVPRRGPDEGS
KCNQ2 pot conf – confirmation of rat KCNQ2 potassium channel potentiators; AID 2287; actives 68% (n = 1,200); shares compounds with KCNQ2 pot; potentiation, less the hit threshold, % at 10 µM; CHO-KCNQ2 cells, FluxOR thallium flux fluorescence;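 active = fluorescence ratio rising 3 SD or more over the vehicle control mean in both replicates, plus primary screen hit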;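 note: peak minus minimum thallium fluorescence divided by baseline after K/Tl stimulus; 0% = vehicle mean plus 3 SD and 100% = vehicle minus unstimulated blank difference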
Kir21 spec – tests whether KCNQ2 potentiators also affect mouse Kir2.1; activity over 3SD threshold, % at 10 µM; HEK293 Kir2.1, FluxOR thallium flux fluorescence; actives 2% (n = 1,200); shares compounds with KCNQ2 pot; AID 2345;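 active = fluorescence ratio rise of at least 3 SD above the vehicle-control mean, seen in both replicates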;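 note: 0% = vehicle mean plus 3 SD and 100% = vehicle minus no-stimulus blank window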
KCNQ2 W236L MoA – rat KCNQ2 W236L mutant potentiation by KCNQ2 potentiators; shares compounds with KCNQ2 pot; CHO KCNQ2-W236L, automated patch clamp current; current increase over 3SD of negative controls (%), active compounds read high, % at 25 µM; actives 10% (n = 940); AID 2558;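 active = current increase at least 3 SD of the untreated controls above them in both duplicate recordings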
Numbers without * were called inactive. Compounds with a hit are over-represented: about 1.6% of the library has one in this group of screens.

What do the screens show for `O=C(N/C=C/c1ccco1)Nc1cccc(Cl)c1`?
KCNQ2 pot: 14*; KCNQ2 block: inactive; Kir21 confirm: inactive; HEK293 ctr: inactive; CHO-K1 Tl ctr: -11; KCNQ1 pot spec: -31; KCNQ2 pot conf: 61*; Kir21 spec: -20; KCNQ2 W236L MoA: inactive

What do the screens show for `O=[N+]([O-])c1cccc(/C=N/N2CCN(Cc3ccccc3)CC2)c1`?
KCNQ2 block: inactive

How did N/C(=N\OC(=O)c1ccccc1F)c1ccc([N+](=O)[O-])cc1 do in these assays?
KCNQ2 block: inactive

How did O=C(O)c1cccc(NC(=S)NC(NC(=O)c2ccco2)C(Cl)(Cl)Cl)c1 (configuration not stated) do in these assays?
KCNQ2 pot: 1.2; KCNQ2 block: inactive

Results for CC(CCc1ccccc1)NC(=S)NC(=O)c1ccco1 (configuration not stated) ?
KCNQ2 pot: 5.6*; KCNQ2 block: inactive; Kir21 confirm: inactive; HEK293 ctr: 183%*; CHO-K1 Tl ctr: -26; KCNQ1 pot spec: -14; KCNQ2 pot conf: -3; Kir21 spec: -36; KCNQ2 W236L MoA: inactive

How did COc1ccccc1/C=C/CN1CCCCC1 do in these assays?
KCNQ2 pot: 0.51; KCNQ2 block: inactive

What do the screens show for `COC(=O)c1cc(CSC(=N)N)ccc1OCCC(C)C`?
KCNQ2 pot: 0.96; KCNQ2 block: inactive; Kir21 confirm: 29%*; HEK293 ctr: inactive

Results for CCc1ccc(OCC(=O)NCCN(C)C)c(Br)c1 ?
KCNQ2 block: inactive

How did Oc1c(Br)cc(Br)cc1C=Nc1cccnc1 do in these assays?
KCNQ2 pot: 8.4*; KCNQ2 block: inactive; Kir21 confirm: inactive; HEK293 ctr: inactive; CHO-K1 Tl ctr: -10; KCNQ1 pot spec: -14; KCNQ2 pot conf: 17*; Kir21 spec: -39; KCNQ2 W236L MoA: inactive

What do the screens show for `O=C(Cn1cnc2ccccc2c1=O)N1CCc2ccccc2C1`?
KCNQ2 pot: 0.14; KCNQ2 block: inactive

Results for Cc1cc2oc(=O)cc(CN3CCOCC3)c2cc1C ?
KCNQ2 pot: 0.1; KCNQ2 block: inactive

What do the screens show for `Cc1ccc(OCC(O)Cn2c(N3CCOCC3)nc3c2c(=O)[nH]c(=O)n3C)cc1` (configuration not stated)?
KCNQ2 block: inactive

Results for Cc1ccc(S(=O)(=O)N(C)c2ccc(C(=O)Nc3c(C)n(C)n(-c4ccccc4)c3=O)cc2)cc1 ?
KCNQ2 block: inactive

How did c1ccc(-n2nnnc2-c2cnc(-c3cccnc3)nc2-c2cccs2)cc1 do in these assays?
KCNQ2 block: inactive

What do the screens show for `Cc1ccc([N+](=O)[O-])cc1N/C=C/C(=O)c1ccco1`?
KCNQ2 block: inactive

How did Cc1ccc(-c2oc3ccccc3c(=O)c2O)cc1 do in these assays?
KCNQ2 pot: 5.6*; KCNQ2 block: inactive; Kir21 confirm: inactive; HEK293 ctr: 162%*; CHO-K1 Tl ctr: -21; KCNQ1 pot spec: -22; KCNQ2 pot conf: 21*; Kir21 spec: -37; KCNQ2 W236L MoA: inactive

How did CN1/C(=C\C(=O)COc2ccc3c(c2)OCO3)C(C)(C)c2ccccc21 do in these assays?
KCNQ2 block: inactive

Results for CCN(c1ccccc1)S(=O)(=O)c1ccc(NC(=O)c2nc(S(C)(=O)=O)ncc2Cl)cc1 ?
KCNQ2 pot: 9*; KCNQ2 block: inactive; Kir21 confirm: inactive; HEK293 ctr: 74%*; CHO-K1 Tl ctr: -11; KCNQ1 pot spec: -59; KCNQ2 pot conf: -3; Kir21 spec: -54; KCNQ2 W236L MoA: inactive

Results for COc1ccc(C(=O)OC(COc2ccccc2)Cn2ccnc2)cc1 (configuration not stated) ?
KCNQ2 block: inactive; Kir21 confirm: 54%*; HEK293 ctr: inactive

What do the screens show for `O=C(Oc1ccc(C(=S)N2CCOCC2)cc1Cl)c1ccccc1F`?
KCNQ2 block: inactive; Kir21 confirm: 69%*; HEK293 ctr: inactive

How did CCNc1ccc(S(=O)(=O)N(C)C)cc1NCC(=O)Nc1ccccc1Br do in these assays?
KCNQ2 pot: 0.95; KCNQ2 block: inactive

Results for COc1ccc2nc(/N=C\N(C)C)sc2c1 ?
KCNQ2 block: inactive

How did CCCN1CC(=O)N2Cc3[nH]c4ccccc4c3C[C@H]2C1=O do in these assays?
KCNQ2 block: inactive

How did Cn1cnc2c1c(=O)n(Cc1cccc(Cl)c1)c(=O)n2C do in these assays?
KCNQ2 pot: 1.2; KCNQ2 block: inactive

How did CCOC(=O)N(NC(=O)C(O)(C(C)C)C(C)C)c1ccccc1 do in these assays?
KCNQ2 block: inactive

What do the screens show for `COc1ccccc1NS(=O)(=O)c1cccc(C(=O)N/N=C/c2ccc(C)o2)c1`?
KCNQ2 pot: 0.24; KCNQ2 block: inactive

How did Oc1ccc(Cl)cc1/C=N/c1nccs1 do in these assays?
KCNQ2 pot: 1.1; KCNQ2 block: inactive

What do the screens show for `COc1ccc(C(=O)NC(=S)N(Cc2ccccc2)Cc2ccccc2)cc1`?
KCNQ2 pot: 19*; KCNQ2 block: inactive; Kir21 confirm: inactive; HEK293 ctr: 199%*; CHO-K1 Tl ctr: 136*; KCNQ1 pot spec: -6; KCNQ2 pot conf: -1; Kir21 spec: -28; KCNQ2 W236L MoA: inactive

Results for CCN(CC(=O)Nc1ccc(OC)cc1)C(=O)c1oc2c(Cl)cccc2c1C ?
KCNQ2 pot: 0.26; KCNQ2 block: inactive

What do the screens show for `COc1ccccc1N1CCN(Cc2ccc(O)c3ncccc23)CC1`?
KCNQ2 pot: 6.5*; KCNQ2 block: inactive; Kir21 confirm: inactive; HEK293 ctr: 126%*; CHO-K1 Tl ctr: -5; KCNQ1 pot spec: -22; KCNQ2 pot conf: 3.8*; Kir21 spec: -45; KCNQ2 W236L MoA: inactive

How did O=C(OC(C(=O)Nc1ccc(Cl)cc1C(F)(F)F)c1ccccc1)C1=COCCO1 (configuration not stated) do in these assays?
KCNQ2 block: inactive

How did COc1ccc(C(=O)Nc2cc(OC)cc(OC)c2)cc1 do in these assays?
KCNQ2 pot: 4.4; KCNQ2 block: inactive

How did Oc1ccc(N=Nc2cccc(Cl)c2)cc1C=Nc1ccc(N2CCOCC2)cc1 do in these assays?
KCNQ2 pot: 1.4; KCNQ2 block: inactive
